# Many of the other results were omitted from the sample, so hits are more common in it than they were.
# Peg3 imprint: genomic imprint erasure induction | mouse ES Peg3-LacZ reporter, beta-gal luminescence, 40 h | Potency, µM (top dose mostly 60.7 µM), inactives show top-dose activity change, positive = activation, hits mostly activators | actives 0.02% (n = 110,000); also: potency is read from the fitted curve at half-maximal effect
#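 Each well holds 300 Peg3LacZ-Neo (maternal) female ES cells incubated 40 h at 37C, 5% CO2. LacZ is measured by BetaGlo luminescence, with AC50 and maximum efficacy derived from dose-response curves.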
# GFP derepression: derepresses silenced GFP locus in mouse C127i cells | Potency, µM (top dose mostly 46.1 µM), for inactives: at the top dose GFP derepression (activation) | actives 0.09% (n = 68,000) | mouse C127i GFP locus derepression, cytometry, 30 h; also: % of control where 0% means no effect
#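 Murine C127i mammary cells carrying a silenced, stably integrated CMV-driven GFP reporter were treated with compound for 30 hours at 37 C. After PBS washes, GFP-positive cells were counted by laser-scanning microplate cytometry.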
# CRE-bla Fsk: alters forskolin-stimulated CRE reporter signaling in CHO cells | CHO CRE-bla reporter (cAMP response element driving beta-lactamase), forskolin EC10, beta-lactamase ratio | actives 2.5% (n = 71,000) | Potency, µM (highest dose often 38.2 µM), for the others: at the highest dose activity change, negative = inhibition, actives largely listed as activators | AID 662; active = well fitted activation curve with a large enough effect in the signal ratio, with a control signal flat, not every such curve was filed as active; inconclusive = small, poorly fitted or top-dose-only effect, or effect the other way, or a change in a side signal; the % refers to the signal ratio; also: potency is read from the fitted curve at half-maximal effect; % of control where 0% means no effect
#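 Forskolin analogue NKH 477 at EC10 stimulated CRE-driven beta-lactamase in CHO cells alongside compound dilution series. Beta-lactamase was measured with CCF4, excitation 405 nm, emission ratio 460/530 nm.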
# HBB splicing: alters splicing of the hemoglobin beta chain. AID 925. actives 0.06% (n = 65,000). HBB splicing reporter cell assay, activation; EGFP reporter with mutant IVS2-654 intron; response scale: normalised to 500 nM splice-correcting PNA. Potency, µM (titrated, usually from 46.1 µM), for inactives: at the highest dose activation, hits mostly activators; also: potency is read from the fitted curve at half-maximal effect; 0% is about no effect
#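 Compounds were applied for 2 days to HeLa EGFP-654 cells, 500/well in Optimem with 2% FCS. The reporter's EGFP is disrupted by mis-splicing of beta-globin intron IVS2-654. Readout: summed well GFP fluorescence from 488 nm laser scanning; reference was 500 nM antisense […] 654 PNA.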
# IkB sig inh: IkB pathway inhibition in ABC-DLBCL cells. Potency, µM (titrated, usually from 57.1 µM), inactives show at the top dose IkBa stabilization activation. actives 0.04% (n = 110,000). ABC-DLBCL IkBa-CBG/CBR dual luciferase ratio, 4 h; response scale: scaled: untreated 0%, proteasome inhibitor 100%; active = well fitted curve in the direction sought with a large enough effect in the signal ratio, not every such curve was filed as active; inconclusive = small, poorly fitted or top-dose-only effect, or a change in a side signal; the % refers to the signal ratio;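 also: potency is read from the fitted curve at half-maximal effect; the direction sought is a rising ratio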
#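 In this assay, an IκBα–CBG68 fusion accumulates when IKK-driven degradation is blocked; native CBR normalizes for cell number. OCI-Ly3 cells were treated 4 h with compound and doxycycline, then green and red light read after Chroma-Glo addition.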
# * marks the source's active call; other numbers are inactive results; u = inconclusive; x = no result given; [ ] = dose if it differs, or a comment. Unless noted, calls follow the shape of the dose curve; as a rule, active = well fitted curve in the direction sought with a large enough effect; inconclusive = small, poorly fitted or top-dose-only effect, or another doubt; inactive = no such curve, though single readings can be large; an effect the other way counts as inactive or inconclusive.
SMILES,Peg3 imprint,GFP derepression,CRE-bla Fsk,HBB splicing,IkB sig inh
CCn1c(=O)c2cc(C(=O)N3CCN(C(=O)c4ccco4)CC3)sc2c2ccccc21,-16%,x,4µM*,0%,-1%
COc1ccc(C)cc1NC(=O)CSc1nnc(COc2ccccc2)n1Cc1ccco1,-22%,0%,-25%,4%[57.5 µM],u
COC(=O)C1CCN(C(c2cccs2)c2sc3nc(C)nn3c2O)CC1 (centres undefined),-25%,x,-7%,0%,1%
CCC(O)CNc1nc(-n2nc(C)cc2C)nc2sc3c(c12)CCCC3 (centres undefined),3%,-2%,0.79µM*,3%[0.369 µM],1%
C=CCOC(=O)c1[nH]c2c(c1C)C(=O)CC(c1ccco1)C2 (centres undefined),-27%,-4%,0.5µM*,-1%,u
Cc1cc(C)n(-c2nncc(-c3ccccc3)n2)n1,-61%,0%,27%,-1%[9.22 µM],u
CCC(C)NC(=O)CSc1nc2n[nH]c(C)c2c(=N)n1-c1cc(Cl)ccc1C (centres undefined),-12%[10.9 µM],x,x,x,u
COc1ccc(Cc2nnc(SCc3c(C)noc3C)n2C2CCCCC2)cc1OC,-9%,0%,-2%,0%[57.5 µM],u
CN(C)c1ncc2nc(-c3ccc(Cl)cc3)c(=O)n(C)c2n1,-7%,0%[9.22 µM],2.5µM*,1%,-3%[11.4 µM]
Cc1nc(N2CCN(C(=O)c3ccco3)CC2)c2oc3ccccc3c2n1,-19%,5%,4µM*,3%,u
CCOC(=O)c1c(NC(=O)COC)sc(C(C)=O)c1C,19%,5%,13µM*,1%,0%
C/C=C/COC(=O)c1[nH]c2c(c1C)C(=O)CC(c1ccco1)C2 (centres undefined),-26%,-2%,1.3µM*,-1%,u
CCOC(=O)c1c(-c2cccs2)csc1NC(=O)CN1CC(C)OC(C)C1 (centres undefined),-12%,0%,2.5µM*,0%[57.5 µM],u
Cc1cc(Cl)ccc1OCC(=O)N1CCC(c2nc3ccccc3o2)CC1,-10%[10.9 µM],x,x,x,u
COc1cc(OC)c2c(C)c(CC(=O)NCc3ccccc3OC)c(=O)oc2c1,24%[10.9 µM],x,x,x,-1%
c1ccc(-c2nc(NC3CC3)nc(-n3ccnc3)n2)cc1,-2%,4%,0.5µM*,0%,4%
CC1CCN(S(=O)(=O)c2ccc3c(ccc(=O)n3CC(=O)Nc3ccc(C(C)C)cc3)c2)CC1,-6%[10.9 µM],x,x,x,1%
Cc1cccc(-c2cc3nc4c(c(N5CCOCC5)n3n2)CCCC4)c1,-33%,-1%,2.5µM*,0%[57.5 µM],u
C/C(N=NC(=[SH+])SCc1ccccc1)=C1\C=CC=CN1.[Cl][Cu],-51%[10.9 µM],x,x,x,x
CCCN(CCC)CCCNC(=O)C1CCN(c2nc3ccc(CC)cc3s2)CC1,15%[10.9 µM],x,x,x,u
CCNc1ncc2nc(CCc3ccccc3)c(=O)n(Cc3cccc(OC)c3)c2n1,-13%,3%[9.22 µM],u,0%,2%[11.4 µM]
Cc1n[nH]c(C)c1N1C(=O)c2cccc3c(N4CCCCCC4)ccc(c23)C1=O,-13%,2%,u,16µM*,u
Cn1c(=O)n(C)c2cc(NS(=O)(=O)c3ccc4c(c3)CCCC4)ccc21,-16%,10%,u,-2%,7.9µM*
Cn1c(=O)c(-c2ccc(Cl)cc2)nc2cnc(Nc3ccccc3)nc21,5%,0%[9.22 µM],13µM*,-1%,0%[11.4 µM]
O=S1(=O)c2ccccc2N(Cc2cccc(F)c2)c2ccccc21,-3%[10.9 µM],x,x,x,0%
COc1cccc(Cn2c(=O)c(-c3cc(F)cc(F)c3)nc3cnc(N4CCOCC4)nc32)c1,1%,0%[9.22 µM],u,1%,-2%[11.4 µM]
Cc1scc(C(=O)N2CCN(S(C)(=O)=O)CC2)c1-c1ccccc1,11%,2%,-3%,-1%,2%
CC[C@]1(O)C[C@H]2CN(CCc3c([nH]c4ccccc34)[C@](C(=O)OC)(c3cc4c(cc3OC)N(C=O)[C@H]3[C@@](O)(C(=O)OC)[C@H](OC(C)=O)[C@@]5(CC)C=CCN6CC[C@]43[C@H]65)C2)C1,x,2%,1.3µM*,0%,u
CCNc1ncc2nc(C)c(=O)n(Cc3cccc(OC)c3)c2n1,x,-5%[9.22 µM],10µM*,1%,1%[11.4 µM]
c1ccc(Nc2nc(-c3ccoc3)nc3ccccc23)cc1,4µM*,-3%[9.22 µM],u,0%,0%[11.4 µM]

# Compound activity: PubChem, National Center for Advancing Translational Sciences (NCATS)
